# Laboratory results from PubChem BioAssay (Tox21).
# Results filed as inconclusive are left out. A call without a number means that no potency is given here. Activity calls are given as the source filed them. The call rests on the fitted dose curve; in most records, active means well fitted cell-killing curve with a large enough effect in the repeat runs; inconclusive means weak or mixed curves, or effect the other way; inactive means flat fitted curve, though single readings scatter.
# Test: cAMP Responsive Elements (CRE) small molecule agonists, cell-based qHTS assay: qHTS cell viability counter screen (AID 2060914); further: nearly all actives have a fitted effect of over 50% in size
# Conditions: CRE-bla HEK293T viability, CellTiter-Glo luminescence, 5 h; series mostly up to 92.4 µM
# Procedure, shortened: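 Luminescence read-out (CellTiter-Glo, 30 min RT) of ATP-based viability in CRE-bla HEK 293T cells, run in the same wells as the β-lactamase reporter assay after 3 h compound treatment at 37 °C.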
# Potency means the concentration at half of the fitted maximal effect.
row,Structure (SMILES),Potency
1,CC(=O)OCC=C(C)C,inactive
2,CN=C(N)NC(=O)Nc1c(C)cccc1C,inactive
3,CCCCC(CC)COC(=O)c1ccc(O)cc1 (configuration not stated),inactive
4,O=Cc1ccccc1Cl,inactive
5,CC(Oc1c(Cl)cccc1Cl)C1=NCCN1 (configuration not stated),inactive
6,CC[C@@H]([C@H](C)O)n1ncn(-c2ccc(N3CCN(c4ccc(OC[C@@H]5CO[C@@](Cn6cncn6)(c6ccc(F)cc6F)C5)cc4)CC3)cc2)c1=O,26.6 µM (active)
7,COP(=O)(OC)OC(c1ccc(Cl)cc1)P(=O)(OC)OC (configuration not stated),inactive
8,Cc1nc2ccc(CN(C)c3ccc(C(=O)N[C@@H](CCC(=O)O)C(=O)O)s3)cc2c(=O)[nH]1,inactive
9,CCCCCN(CCCCC)C(=O)C(CCC(=O)O)NC(=O)c1ccc(Cl)c(Cl)c1 (configuration not stated),inactive
10,N[C@@H](Cc1cc(I)c(Oc2cc(I)c(O)c(I)c2)c(I)c1)C(=O)O,inactive
11,C1CCCC1,inactive
12,COCCCCCCCCOCCC[Si](C)(O[Si](C)(C)C)O[Si](C)(C)C,inactive
13,CC(C)(C)c1ccc(C(=O)O)cc1,inactive
14,CCOC(=O)CC(=O)c1cc(F)c(Cl)nc1Cl,inactive
15,O=C(O)CCCCCCCCCCCC(=O)O,inactive
16,O=C1OC(=O)c2ccc3c4c(ccc1c24)C(=O)OC3=O,inactive
17,CC(C)OC(=O)c1cc2c(OCC(O)CNC(C)(C)C)cccc2[nH]1 (configuration not stated),inactive
